Only some compounds are listed: those with a hit (about 1.2% of all), similar ones and a draw of the others.
NOD2-RIPK2 inh: blocks binding of human NOD2 to RIPK2; O43353; CHO BLA complementation NOD2-RIPK2, CCF4 ratio; inhibition, % at 4.98 µM; hit rate 0.38% among 360,000; AID 624267; in the data active = inhibition above about 21%;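 also: 0% = vehicle only and 100% = reference blocker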
TLR4 MyD88 comp: inhibitors of human TLR4-MyD88 binding | O00206+Q99836 | HeLa CL3-4 TLR4/MyD88 BLA complementation, FRET ratio | inhibition, % at 8.4 µM | hit rate 0.18% among 200,000 | AID 861; in the data active = inhibition above about 25%;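 also: 0% = vehicle and 100% = reference inhibitor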
NPR2 activator: GC-B (human) receptor activation. P20594. hit rate 0.11% among 370,000. HEK293-GC-B cells, CNP EC30, cGMP TR-FRET; 0% at EC30 CNP, 100% saturating CNP. activation, % at 10 µM;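 active = activation at 10 µM reaching about 35% in either raw or pattern-adjusted values, limit read from the data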
GC-A act: GC-A (human) enzyme activation; P16066; HEK293 GC-A cells, cGMP TR-FRET, EC30 ANP; 0% at EC30 ANP, 100% saturating ANP; activation, % at 10 µM; hit rate 0.14% among 370,000; AID 1671463; in the data active = activation above about 40%
TLR9-MyD88 block: inhibitors of human TLR9-MyD88 binding; inhibition, % at 4.98 µM; AID 504734; hit rate 0.21% among 340,000; CHO BLA complementation TLR9-MyD88, CCF4 FRET ratio; Q9NR96+Q99836;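 active = inhibition above the mean over all tested compounds plus 3 SD, cut at about 21% in these data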;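 also: 0% = DMSO only wells and 100% = clavulanate BLA inhibitor control wells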
Neddyl block: blocks human cullin neddylation; inhibition, % at 25 µM; AID 651699; P61081+Q13564; TR-FRET cullin neddylation, biochemical; hit rate 0.58% among 360,000; in the data active = inhibition above about 36%
Neddyl inh conf: confirmation of human cullin neddylation inhibitors | shares compounds with Neddyl block | hit rate 13% among 1,800 | calls only at 25 µM | AID 652217 | TR-FRET cullin neddylation biochemical assay; in the data active = inhibition above about 40%;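 also: neddylation substrate is the cullin 1 ring ligase complex with SKP2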
An asterisk follows results filed as active.

For Cc1ccc(-c2c(C#N)c(N)nc3c2CCCC3)o1 the results were NOD2-RIPK2 inh 2, TLR4 MyD88 comp -1, NPR2 activator -7, GC-A act 3, TLR9-MyD88 block -6, Neddyl block 45* and Neddyl inh conf inactive.
CCNc1cc2n(c(=O)n1)CCc1cc(OC)c(OC)cc1-2 was read as NOD2-RIPK2 inh 0, TLR4 MyD88 comp -4, NPR2 activator 1, GC-A act 1 and TLR9-MyD88 block -4.
`COc1ccc(CCn2c(O)cc3nn(-c4nc5ccccc5s4)c(=O)c-3c2C)cc1` gave NOD2-RIPK2 inh -8, NPR2 activator -2, GC-A act -10, TLR9-MyD88 block -11 and Neddyl block 75*.
COC(=O)C1C(O)=C(C=Nc2cccc3ccccc23)C(=O)CC1(C)C (configuration not stated) was read as NOD2-RIPK2 inh 1, NPR2 activator -5, GC-A act -4, TLR9-MyD88 block -5, Neddyl block 40* and Neddyl inh conf active.
For NC(c1csc(Nc2cc(NCCCO)ncn2)n1)c1ccccc1Cl (configuration not stated) the results were NOD2-RIPK2 inh -2, NPR2 activator -10, GC-A act -12 and Neddyl block 0.
For CCCCCCCCN1C(=O)[C@@H](CC(=O)NCCC(C)C)C[C@@]2(C(=O)OC)C1=C[C@H](COCc1ccccc1)O[C@@H]2C the results were NPR2 activator -4 and GC-A act 1.
`CN(C)c1ccc(-n2cccc2/C=C/[N+](=O)[O-])cc1` gave NOD2-RIPK2 inh 15, TLR4 MyD88 comp 7, NPR2 activator 3, GC-A act 16, TLR9-MyD88 block 0 and Neddyl block 4.
Cc1ccc(S(=O)(=O)N2C3CCCCC3O[C@H]2CC(=O)c2cccc3ccccc23)cc1 (some centres not stated) was read as NOD2-RIPK2 inh -7, NPR2 activator -5, GC-A act 0 and Neddyl block -15.
Cc1cc(NS(=O)(=O)c2ccc(NS(=O)(=O)c3ccc(Br)cc3)cc2)no1 was read as NOD2-RIPK2 inh -10, NPR2 activator 2, GC-A act -4, TLR9-MyD88 block -1, Neddyl block 57* and Neddyl inh conf active.
`COc1ccc(C(=O)OC(C)CN2CCOCC2)cc1OC` (configuration not stated) gave NOD2-RIPK2 inh -16, TLR4 MyD88 comp 8, NPR2 activator -1, GC-A act 3, TLR9-MyD88 block -9, Neddyl block 40* and Neddyl inh conf inactive.
Screening N#Cc1nc(-c2ccccc2)oc1N1CCN(C(=O)c2ccco2)CC1 returned NOD2-RIPK2 inh 7, NPR2 activator -1, GC-A act 0, TLR9-MyD88 block -12, Neddyl block 42* and Neddyl inh conf inactive.
Screening Cc1ccc(-c2cc(C(F)(F)F)c(C#N)c(SCC(=O)O)n2)cc1 returned NOD2-RIPK2 inh -16, TLR4 MyD88 comp -7, NPR2 activator -8, GC-A act -1, TLR9-MyD88 block 3 and Neddyl block -32.
`COc1ccc(-n2nnc3c(SCC(=O)Nc4ccccc4F)ncnc32)cc1` gave NOD2-RIPK2 inh -1, TLR4 MyD88 comp 4, NPR2 activator -3, GC-A act -8, TLR9-MyD88 block 6, Neddyl block 42* and Neddyl inh conf inactive.
`O=C(CSc1ncnc2c1oc1ccccc12)Nc1ccccc1F` gave NOD2-RIPK2 inh -1, TLR4 MyD88 comp 1, NPR2 activator 16, GC-A act 63*, TLR9-MyD88 block 4 and Neddyl block inactive.
For CCN1CCN(c2ccc(S(=O)(=O)N3CCCCC3)cc2NC(=O)/C=C/c2ccc([N+](=O)[O-])cc2)CC1 the results were NOD2-RIPK2 inh 0, NPR2 activator 0, GC-A act -5, TLR9-MyD88 block -2 and Neddyl block -30.
CCCOc1ccc(-c2nc(C#N)c(N3CCc4ccccc4C3)o2)cc1 was read as NOD2-RIPK2 inh -6, TLR4 MyD88 comp 3, NPR2 activator -2, GC-A act -1, TLR9-MyD88 block -11, Neddyl block 49* and Neddyl inh conf inactive.
For NS(=O)(=O)c1ccc(CCNC(=O)C2CC(=O)N(Cc3ccccc3Cl)C2)cc1 (configuration not stated) the results were NOD2-RIPK2 inh -16, NPR2 activator 9, GC-A act 2, TLR9-MyD88 block -9 and Neddyl block -13.
For CC(C)(C)NC(=O)C(c1ccncc1)n1c(=O)c(-c2ccccc2)nc2ccccc21 (configuration not stated) the results were NOD2-RIPK2 inh -5, NPR2 activator -3, GC-A act -2 and Neddyl block 50*.
Screening O=C(O)c1cc(NCc2ccc3c(c2)OCO3)ccc1N1CCOCC1 returned NOD2-RIPK2 inh -2, TLR4 MyD88 comp -6, NPR2 activator -2, GC-A act 1, TLR9-MyD88 block -5, Neddyl block 43* and Neddyl inh conf inactive.
`Cc1ccc(NC(=O)c2ccc(OC(=S)N3CCOCC3)cc2)cc1` gave NOD2-RIPK2 inh -6, TLR4 MyD88 comp -2, NPR2 activator 2, GC-A act 5, TLR9-MyD88 block -2, Neddyl block 40* and Neddyl inh conf inactive.
Cc1ccc(C(C(=O)NCC2CCCO2)N(C(=O)c2snc(C(N)=O)c2N)c2ccc(F)cc2)o1 (configuration not stated) was read as NOD2-RIPK2 inh -5, NPR2 activator -5, GC-A act -13, TLR9-MyD88 block -6, Neddyl block 53* and Neddyl inh conf active.
`CCCC(=O)Nc1nc(-c2ccc(Cl)s2)cs1` gave NOD2-RIPK2 inh -2, TLR4 MyD88 comp -15, NPR2 activator 1, GC-A act 55*, TLR9-MyD88 block -9 and Neddyl block -10.
`Nc1ccc(C(=O)N/N=C/c2sc(N3CCOCC3)nc2-c2ccccc2)cc1` gave NOD2-RIPK2 inh -14, TLR4 MyD88 comp -17, NPR2 activator -7, GC-A act -9, TLR9-MyD88 block -8, Neddyl block 48* and Neddyl inh conf inactive.
For Nc1nccc(/C=C/c2ccc(Cl)cc2)n1 the results were NOD2-RIPK2 inh 3, NPR2 activator -5, GC-A act 10, TLR9-MyD88 block -5, Neddyl block 37* and Neddyl inh conf inactive.
Screening CC(=O)N1CCC2(CC1)C/C(=N\NC(=S)Nc1ccccc1C)c1cc(O)ccc1O2 returned NOD2-RIPK2 inh 6, TLR4 MyD88 comp 7, NPR2 activator 2, GC-A act 0 and TLR9-MyD88 block -5.
O=C(CN1c2cccc3cccc(c23)S1(=O)=O)NCc1ccc(F)cc1 was read as NOD2-RIPK2 inh 5, NPR2 activator 2, GC-A act 0, TLR9-MyD88 block -11, Neddyl block 46* and Neddyl inh conf active.
Screening C=CCSc1nc2c(c(=O)[nH]c(=O)n2C)n1Cc1ccc(C)cc1 returned NOD2-RIPK2 inh 0, TLR4 MyD88 comp -3, NPR2 activator 38*, GC-A act 24, TLR9-MyD88 block 3 and Neddyl block -6.
CC1CCc2c(sc(NC(=O)c3ccccc3C(=O)O)c2C#N)C1 (configuration not stated) was read as NOD2-RIPK2 inh -1, TLR4 MyD88 comp 12, NPR2 activator 1, GC-A act 3, TLR9-MyD88 block 6 and Neddyl block 2.

High-throughput results from PubChem.
